Assay outcomes from PubChem BioAssay.
GPR151 activ – activators of human GPR151, primary screen, cell-based, PathHunter beta-arrestin, luminescence; G-protein coupled receptor 151 (Homo sapiens), Q8TDV0; PathHunter beta-arrestin GPR151 cells; activation, % at 11.2 µM; 1% of 650,000 active; AID 1508602, 2020; in the data active means activation above about 4.9%;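 further: 0% = median of compound wells and 100% = cells with positive control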
TEAD-YAP block – TEAD-YAP interaction inhibition, primary screen, TEAD-YAP interaction inhibitor project, luminescence, HEK-TIYL cells | inhibition, % at 9.12 µM | 1.4% of 640,000 active | TEAD-Gal4/YAP UAS-luciferase luminescence | AID 1259422, 2018; in the data active means inhibition above about 32%;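 further: 0% = median of test compound wells and 100% = reference inhibitor wells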
FBW7 act – FBW7 E3 ligase activators, primary screen, biochemical, AlphaScreen, human | F-box/WD repeat-containing protein 7 (Homo sapiens), Q969H0 | AlphaScreen FBW7–phospho-cyclin E peptide binding, activator screen | normalized activity (activation), % at 26.1 µM | 0.13% of 650,000 active | AID 1259310, 2017; in the data active means normalized activity above about 1.9%;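 further: purified mutant Fbw7 with reduced substrate affinity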
MITF primary – MITF inhibitors, primary screen, biochemical, AlphaScreen, human; Microphthalmia-associated transcription factor (Homo sapiens), O75030; AlphaScreen MITF homodimerization, bead proximity signal; inhibition, % at 2.6 µM; 0.91% of 650,000 active; AID 1259374, 2018; in the data active means inhibition above about 50%;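 further: 0% = vehicle wells with protein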
Target sequence (O75030 whole entry, looked up): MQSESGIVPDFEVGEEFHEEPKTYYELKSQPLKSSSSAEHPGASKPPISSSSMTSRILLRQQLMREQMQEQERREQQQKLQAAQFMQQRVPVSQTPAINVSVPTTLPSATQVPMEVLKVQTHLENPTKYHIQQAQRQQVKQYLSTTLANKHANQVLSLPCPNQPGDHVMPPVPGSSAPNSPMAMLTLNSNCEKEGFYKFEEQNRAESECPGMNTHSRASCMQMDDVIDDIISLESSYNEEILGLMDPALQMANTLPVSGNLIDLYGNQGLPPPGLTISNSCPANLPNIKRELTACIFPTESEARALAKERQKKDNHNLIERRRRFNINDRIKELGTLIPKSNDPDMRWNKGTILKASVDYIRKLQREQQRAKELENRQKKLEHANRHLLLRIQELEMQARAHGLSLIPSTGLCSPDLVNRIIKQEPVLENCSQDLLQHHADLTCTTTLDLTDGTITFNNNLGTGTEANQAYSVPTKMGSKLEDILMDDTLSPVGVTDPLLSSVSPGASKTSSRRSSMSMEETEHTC
GPR151 confirm – GPR151 activators, triplicate retest, confirmation, cell-based, PathHunter beta-arrestin, luminescence. shares compounds with GPR151 activ. GPR151 PathHunter beta-arrestin cells, 90 min; % of EA-reagent control over plate median. activation, % at 11.2 µM. 6,700 tested, under 10 active. AID 1508609, 2020;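 active means mean percent activation across replicates above the confirmation screen cutoff of 4.91%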
GPR119 counter – GPR119 activators in beta-arrestin cells, counter-screen for GPR151 activator project, cell-based, PathHunter beta-arrestin, luminescence, triplicate. 90 min; 0 = compound-well median, 100 = enzyme-acceptor control. activation, % at 11.2 µM. 0.3% of 6,700 active. AID 1508611, 2020. shares compounds with GPR151 activ;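 active means mean percent activation in the counterscreen above 29.09%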;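 further: counterscreen on off-target GPR119 to flag nonselective hits from the GPR151 activator screen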
Numbers without * were called inactive; / = not tested or not shown. Compounds with a hit are over-represented: about 3.5% of the library has one in this group of screens.

SMILES | GPR151 activ | TEAD-YAP block | FBW7 act | MITF primary | GPR151 confirm | GPR119 counter
CCN(CC)C(=O)C1CCCN(c2nc(NCCCN3CCCC3=O)c3ncn(CCN4CCCC4=O)c3n2)C1 (configuration not stated) | -2 | -1 | 0 | 3 | / | /
O=C(Nn1c(=S)[nH]c2ccsc2c1=O)c1ccccc1 | 5.0* | -22 | 0 | 6 | 1 | 13
COc1ccc(CN2CCN(C(=O)c3c(OC)cccc3OC)CC2)c(OC)c1 | 2 | 2 | 0 | 12 | / | /
C=CCOC(=O)c1[nH]c2c(c1C)C(=O)CC(c1ccc(OC)cc1)C2 (configuration not stated) | 1 | -35 | 0 | 1 | / | /
O=C(COc1ccc(Br)cc1)N(c1ccccc1)C1C=CS(=O)(=O)C1 (configuration not stated) | 6.3* | 13 | 0 | 2 | 0 | -1
COc1ccccc1/C=C/C(=O)NCc1ccco1 | 8.9* | -5 | 0 | 6 | -1 | -13
COc1ccc(/C(C)=N\NC(=O)COc2ccc(Cl)cc2C)cc1OC | 0 | -9 | 0 | -3 | / | /
CC1CCC(N2CCN(C(=O)c3ccccc3)CC2)CC1 (configuration not stated) | 1 | -11 | 0 | 43 | / | /
CCOC1(OCC)N=C(N)C2(C#N)C(c3ccc(OC)c(OC)c3)C12C#N (configuration not stated) | -1 | 9 | 0 | 25 | / | /
Cc1cccc(N2CCN(c3ncnc4c3c(-c3ccccc3)cn4-c3cccc(Cl)c3)CC2)c1C | 6.1* | -5 | 0 | 20 | 2 | 22
CC(C)(C)n1nnnc1CN1CCC(NC(=O)C2CCCCC2)CC1 | -1 | 5 | 0 | 22 | / | /
O=C(NC(=S)NCc1cccnc1)c1cc2ccccc2o1 | -1 | -6 | 0 | 12 | / | /
CCN(CC)c1ccc(C2NC(=O)NC(C)=C2C(=O)OCc2ccc3c(c2)OCO3)cc1 (configuration not stated) | -1 | 17 | 0 | 9 | / | /
COc1cc(NC(=O)c2ccccc2Cl)ccc1NC(=O)C(C)C | 10* | -16 | 0 | 17 | 0 | -5
CN(CCO)c1ccc(/C=N/NC(=O)c2cc3c(s2)CCCC3)cc1 | 6.2* | -9 | 0 | -4 | 0 | -6
CC1=C(C(=O)OC2CCCCCC2)C(c2ccccc2I)NC(=O)N1C (configuration not stated) | 0 | -1 | 0 | -4 | / | /
COc1ccc(C(=O)NCC(=O)N/N=C/c2cc(OC)c(O)c([N+](=O)[O-])c2)cc1OC | 0 | 1 | 0 | 2 | / | /
O=C(NCc1ccco1)/C(=C/c1ccccc1)NC(=O)c1cccc(Br)c1 | 5.2* | 8 | 0 | -5 | -1 | -10
O=C(Cn1cc([N+](=O)[O-])cn1)n1cccn1 | 5.5* | -4 | 0 | -6 | -1 | -11
O=C(c1nc2ccc(Cl)cn2c1CNCC1COCCO1)N1CCCCCCC1 (configuration not stated) | 1 | -4 | 0 | 1 | / | /
COc1ccc2c(c1)CCC(C)N2S(=O)(=O)c1ccc(C2CNC(=O)C2)cc1 (configuration not stated) | 8.3* | 3 | 0 | 2 | 0 | 4
CCOC(=O)N1CCN(c2c(N3CCN(CC)CC3)c(=O)c2=O)CC1 | 0 | 2 | 0 | 12 | / | /
CCOC(=O)c1cc(N2C(=O)C3C4C=CC(CC4)C3C2=O)ccc1Cl (configuration not stated) | 10* | 8 | 0 | 4 | 0 | 7
CC(=O)Nc1cnn(-c2ccc(C(=O)NC(c3ccncc3)c3ccccc3C)cc2)c1 (configuration not stated) | 5.4* | -7 | 0 | -4 | 0 | 1
CC1(C)NC(=O)N(CCOCCOc2ccc3ccccc3c2Br)C1=O | 5.5* | -32 | 0 | -5 | 0 | -10
CCc1nnc(SCC(=O)N2CCNC(=O)C2CC(=O)OC)n1N (configuration not stated) | -2 | 4 | 0 | 9 | / | /
CCc1ccccc1NC(=O)CCC(=O)OCC(=O)c1ccc(C)cc1 | -2 | 1 | 0 | 11 | / | /
CN(C)C(=O)NCCn1cnc2c1c(=O)n(C)c(=O)n2C | 6.2* | 3 | 0 | 13 | -1 | -2
